Screening results from PubChem.
Sampled rows, rich in hits. Any-hit rate of the full collection: about 3.9%.
Anthrax LF inh2: inhibitors of Bacillus anthracis lethal factor protease. multiplex microsphere protease cleavage assay, LF. inhibition, % at 10 µM. 360,000 compounds, 0.12% hits
Target sequence (P15917 whole entry, looked up): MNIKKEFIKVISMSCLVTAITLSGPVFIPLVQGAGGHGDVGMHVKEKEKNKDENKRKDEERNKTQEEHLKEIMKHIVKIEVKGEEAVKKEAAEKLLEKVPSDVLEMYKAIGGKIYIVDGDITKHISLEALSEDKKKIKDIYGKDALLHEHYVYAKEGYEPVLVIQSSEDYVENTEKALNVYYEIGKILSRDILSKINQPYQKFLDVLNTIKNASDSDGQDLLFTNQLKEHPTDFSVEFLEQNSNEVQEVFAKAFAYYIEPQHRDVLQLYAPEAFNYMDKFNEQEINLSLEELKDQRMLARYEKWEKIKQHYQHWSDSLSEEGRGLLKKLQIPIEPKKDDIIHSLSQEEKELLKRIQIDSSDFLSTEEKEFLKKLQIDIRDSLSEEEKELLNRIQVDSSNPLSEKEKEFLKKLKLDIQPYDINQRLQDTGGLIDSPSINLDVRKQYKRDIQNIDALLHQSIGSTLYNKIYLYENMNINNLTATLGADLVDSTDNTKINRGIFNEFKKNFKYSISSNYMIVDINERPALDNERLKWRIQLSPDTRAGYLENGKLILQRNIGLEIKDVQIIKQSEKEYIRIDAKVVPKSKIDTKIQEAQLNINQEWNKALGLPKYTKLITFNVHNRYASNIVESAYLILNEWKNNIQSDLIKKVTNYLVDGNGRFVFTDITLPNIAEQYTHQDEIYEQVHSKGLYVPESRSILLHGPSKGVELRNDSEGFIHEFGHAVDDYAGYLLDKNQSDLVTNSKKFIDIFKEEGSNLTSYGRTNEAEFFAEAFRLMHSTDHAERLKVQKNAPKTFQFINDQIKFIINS
CCHFV vOTU inh: CCHFV vOTU protease inhibition | Pep-AMC fluorescence | inhibition, % at 11.5 µM | 370,000 compounds, 0.55% hits | AID 651958; in the data active means inhibition above about 30%
BoNT-F LC inh: BoNT F light chain protease inhibition | inhibition, % at 10 µM | 360,000 compounds, 0.22% hits | Multiplex microsphere protease cleavage assay, flow cytometry; in the data active means inhibition above about 35%, passing the limit was not always enough; inconclusive means no clear call, values can overlap the other calls
Autofluor counter: compound fluorescence in toxin protease inhibitor counterscreen | AID 624483 | fluorescence intensity (test concentration not listed) | 360,000 compounds, 3.1% hits | compound autofluorescence counterscreen, microsphere flow cytometry; stronger effect = higher value; in the data active means fluorescence intensity above about 16000; inconclusive means no clear call, values can overlap the other calls
BoNT-A LC inh2: inhibitors of Botulinum neurotoxin A light chain protease. inhibition, % at 10 µM. 360,000 compounds, 0.17% hits. multiplex microsphere protease substrate cleavage, flow cytometry
3CLpro inhibitor: SARS-CoV 3CLpro protease inhibition | 290,000 compounds, 0.14% hits | P0C6X7 | recombinant SARS-CoV 3CLpro, quenched FRET peptide cleavage | inhibition, % at 6 µM; in the data active means inhibition above about 12%
Numbers stand for hits. Unless noted, no stated cut-off is given here; in the data, active means inhibition above about 30%; inconclusive means no clear call, values can overlap the other calls; inactive means below that.

Screening Cc1ccc(NC(=O)CN2C(=O)NC3(CCCC3)C2=O)c(Cl)c1 returned Anthrax LF inh2 inactive, CCHFV vOTU inh inactive, BoNT-F LC inh inactive, Autofluor counter inactive, BoNT-A LC inh2 inactive and 3CLpro inhibitor inactive.
Screening Cc1ccc(N=C2SC(C(=O)Nc3ccc(OC(F)(F)F)cc3)C(N)=C2C(=O)Nc2c(C)cc(C)cc2C)cc1 (centres undefined) returned Anthrax LF inh2 inactive, CCHFV vOTU inh 30, BoNT-F LC inh inactive, Autofluor counter inactive, BoNT-A LC inh2 inactive and 3CLpro inhibitor inactive.
For COc1cc(NC(=O)CSCc2cnn(-c3ccccc3)c2-n2cccc2)cc(OC)c1 the results were Anthrax LF inh2 inactive, CCHFV vOTU inh inactive, BoNT-F LC inh inactive, Autofluor counter inactive, BoNT-A LC inh2 inactive and 3CLpro inhibitor inactive.
CSc1ccccc1C(=O)Nc1cc(C)cc(C)c1 was read as Anthrax LF inh2 inactive, CCHFV vOTU inh inactive, BoNT-F LC inh inactive, Autofluor counter inactive, BoNT-A LC inh2 inactive and 3CLpro inhibitor inactive.
Screening COc1ccccc1CCC(=O)OCC(=O)Nc1c(C)nn(-c2ccccc2)c1C returned Anthrax LF inh2 inactive, CCHFV vOTU inh inactive, BoNT-F LC inh inactive, Autofluor counter inactive and BoNT-A LC inh2 inactive.
For CC(=O)c1ccc(NC(=O)CN2C(=O)/C(=C/C=C/c3ccccc3)SC2=S)cc1 the results were Anthrax LF inh2 inactive, CCHFV vOTU inh inactive, BoNT-F LC inh inactive, Autofluor counter inactive, BoNT-A LC inh2 47 and 3CLpro inhibitor inactive.
Screening NS(=O)(=O)c1ccc(CCNC(=O)c2cc3ccccc3s2)cc1 returned Anthrax LF inh2 inactive, CCHFV vOTU inh inactive, BoNT-F LC inh inactive, Autofluor counter inactive, BoNT-A LC inh2 inactive and 3CLpro inhibitor inactive.
Screening c1ccc(Nc2cc(-c3ccccc3)nc3ncnn23)cc1 returned Anthrax LF inh2 inactive, CCHFV vOTU inh inactive, BoNT-F LC inh inactive, Autofluor counter 16695, BoNT-A LC inh2 inconclusive and 3CLpro inhibitor inactive.
`COc1ccc(-c2cc(C(=O)Nc3cccc(C(C)=O)c3)no2)cc1` gave Anthrax LF inh2 inactive, CCHFV vOTU inh inactive, BoNT-F LC inh inactive, Autofluor counter 19306, BoNT-A LC inh2 inactive and 3CLpro inhibitor inactive.
Screening Cc1cccc(OCc2nnc(N)s2)c1 returned Anthrax LF inh2 inactive, CCHFV vOTU inh inactive, BoNT-F LC inh inactive, Autofluor counter 24413, BoNT-A LC inh2 inconclusive and 3CLpro inhibitor inactive.
`Nc1nnc(SCc2ccc(F)cc2Cl)s1` gave Anthrax LF inh2 inactive, BoNT-F LC inh inactive, Autofluor counter 21708, BoNT-A LC inh2 inactive and 3CLpro inhibitor inactive.
Screening COc1ccc(C(=O)COC(=O)CSCc2c(C)noc2C)cc1OC returned Anthrax LF inh2 inactive, CCHFV vOTU inh inactive, BoNT-F LC inh inactive, Autofluor counter 22438, BoNT-A LC inh2 inactive and 3CLpro inhibitor inactive.
CCc1nnc(NC(=O)Cn2nc(-c3ccccc3OC)ccc2=O)s1 was read as Anthrax LF inh2 inactive, CCHFV vOTU inh inactive, BoNT-F LC inh inactive, Autofluor counter 22524, BoNT-A LC inh2 inconclusive and 3CLpro inhibitor inactive.
`O=C(CN1C(=O)CCSc2ccccc21)Nc1ccc(Cl)c(Cl)c1` gave CCHFV vOTU inh inactive.
CCOC(=O)CC[C@@]1(C(=O)OCC)C[C@@H](CC(=O)NCc2cccs2)C(=O)N2CCCC=C21 was read as CCHFV vOTU inh inactive.
For CCN(CC)S(=O)(=O)N1CCC(C(=O)NCCN2CCOCC2)CC1 the results were Anthrax LF inh2 inactive, CCHFV vOTU inh inactive, BoNT-F LC inh inactive, Autofluor counter 22119, BoNT-A LC inh2 inactive and 3CLpro inhibitor inactive.
Screening CCOc1ccc(S(=O)(=O)N2CCOCC2)cc1NC(=O)CSCC(=O)Nc1ccc(OC)cc1 returned Anthrax LF inh2 inactive, CCHFV vOTU inh inactive, BoNT-F LC inh inactive, Autofluor counter inactive and BoNT-A LC inh2 inactive.
Screening CCCOc1ccc(-c2nn(-c3ccccc3)cc2/C=C2\SC(=S)N(C3CCS(=O)(=O)C3)C2=O)cc1 (centres undefined) returned Anthrax LF inh2 46.6, CCHFV vOTU inh inactive, BoNT-F LC inh 40.2, Autofluor counter inactive, BoNT-A LC inh2 49.0 and 3CLpro inhibitor inactive.
`O=C(NCc1ccc2c(c1)OCO2)c1c[nH]c2ccc(S(=O)(=O)N3CCOCC3)cc2c1=O` gave Anthrax LF inh2 inactive, CCHFV vOTU inh inactive, BoNT-F LC inh inactive, Autofluor counter 21299, BoNT-A LC inh2 inactive and 3CLpro inhibitor inactive.
Screening Cc1c(NC(=O)/C=C/c2cccs2)c(=O)n(-c2ccccc2)n1C returned Anthrax LF inh2 inactive, CCHFV vOTU inh inactive, BoNT-F LC inh inactive, Autofluor counter 22938, BoNT-A LC inh2 inactive and 3CLpro inhibitor inactive.
Screening CCCCCn1c(=NC(C)=O)c(C#N)cc2c(=O)n3ccccc3nc21 returned Anthrax LF inh2 inactive, CCHFV vOTU inh inactive, BoNT-F LC inh inactive, Autofluor counter 23665, BoNT-A LC inh2 inactive and 3CLpro inhibitor inactive.
c1ccc(Oc2ncnc3sccc23)cc1 was read as Anthrax LF inh2 inactive, CCHFV vOTU inh inactive, BoNT-F LC inh inactive, Autofluor counter inactive, BoNT-A LC inh2 inactive and 3CLpro inhibitor inactive.
Screening Cc1ccnc(NC(=O)c2ccc3c(c2)OCO3)c1 returned Anthrax LF inh2 inactive, CCHFV vOTU inh inactive, BoNT-F LC inh inactive, Autofluor counter inactive, BoNT-A LC inh2 inactive and 3CLpro inhibitor inactive.
CC(C)C(=O)Nc1ccc(NC(=S)NC(=O)c2ccc([N+](=O)[O-])cc2)cc1 was read as Anthrax LF inh2 inactive, CCHFV vOTU inh inactive, BoNT-F LC inh inactive, Autofluor counter 23025, BoNT-A LC inh2 inactive and 3CLpro inhibitor inactive.
For Cn1nnnc1Sc1ncnc2scc(-c3cc4ccccc4o3)c12 the results were Anthrax LF inh2 inactive, CCHFV vOTU inh inactive, BoNT-F LC inh inactive, Autofluor counter inactive and BoNT-A LC inh2 inactive.
CCN(CC)CCOc1ccc2nc(N(C)C)sc2c1 was read as Anthrax LF inh2 inactive, CCHFV vOTU inh inactive, BoNT-F LC inh inactive, Autofluor counter inactive, BoNT-A LC inh2 inactive and 3CLpro inhibitor inactive.
Screening CCOC(=O)c1csc(-c2snnc2C)n1 returned Anthrax LF inh2 inactive, CCHFV vOTU inh inactive, BoNT-F LC inh inactive, Autofluor counter inactive, BoNT-A LC inh2 inactive and 3CLpro inhibitor inactive.
Screening CCCn1c(SCC(=O)Nc2cc(S(=O)(=O)N(C)C)ccc2OC)n[nH]c1=O returned Anthrax LF inh2 inactive, CCHFV vOTU inh inactive, BoNT-F LC inh inactive, Autofluor counter inactive, BoNT-A LC inh2 inactive and 3CLpro inhibitor inactive.
O=C(NCC1CCCO1)c1cc2n(n1)C(C(F)(F)F)CC(c1ccc(Br)cc1)N2 (centres undefined) was read as Anthrax LF inh2 inactive, CCHFV vOTU inh inactive, BoNT-F LC inh inactive, Autofluor counter 20177, BoNT-A LC inh2 inconclusive and 3CLpro inhibitor inactive.
`O=C(CCl)Nc1ccccc1Sc1ccc(Cl)cc1` gave Anthrax LF inh2 inactive, CCHFV vOTU inh inactive, BoNT-F LC inh inactive, Autofluor counter 20704, BoNT-A LC inh2 inactive and 3CLpro inhibitor inactive.
Screening COc1ccc(C(=O)C[n+]2cc(Br)cc3ccccc32)cc1[N+](=O)[O-] returned Anthrax LF inh2 inactive, CCHFV vOTU inh inactive, BoNT-F LC inh 51.6, Autofluor counter inactive, BoNT-A LC inh2 116.5 and 3CLpro inhibitor inactive.
Screening O=C(/C=C/Nc1cccc(C(F)(F)F)c1)C(F)(F)F returned Anthrax LF inh2 inactive, CCHFV vOTU inh inactive, BoNT-F LC inh inactive, Autofluor counter 20521, BoNT-A LC inh2 inconclusive and 3CLpro inhibitor inactive.
`CC(C(=O)NCC1(c2ccccc2)CCCC1)N1CCOCC1` (centres undefined) gave Anthrax LF inh2 inactive, CCHFV vOTU inh inactive, BoNT-F LC inh inactive, Autofluor counter 23756, BoNT-A LC inh2 inactive and 3CLpro inhibitor inactive.
